# Laboratory results published in PubChem BioAssay (NCI).
# Compounds without any hit were thinned out: in the full panel of roughly 83,000, 20% have a hit.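 Note: values are percent growth. 100 is the growth of untreated cells, values between 100 and 0 indicate rising inhibition; between -100 and 0 indicates cell death.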 Calls of active or inactive are those of the source. The calls were made as follows: active = growth percent below 10; inactive = the rest.
# Test system: MDA-MB-468 breast
# Assay: NCI-60 one-dose screen, 48 h (100 = growth as untreated, 0 = no growth, -100 = all killed)
# Conditions: 10 µM unless noted
row,SMILES,growth
1,COc1cc(/C=C/C(=O)c2ccc(NC(=O)CSc3nnc(-c4cc(OC)c(OC)c(OC)c4)n3-c3ccccc3)cc2)cc(OC)c1OC,9.24% (active)
2,COc1ccc(-c2nc(N)n(C(=S)Nc3ccccc3)n2)cc1,102% (inactive)
3,COc1cc(C(O)C2C(=O)OCC2C2(c3ccc4c(c3)OCO4)SCCCS2)cc(OC)c1OC (stereo not drawn),92.2% (inactive)
